Consider 40 molecules from PubChem BioAssay (NCATS).

Inconclusive results are not listed. Values without a mark were called inactive. Activity calls are given as the source filed them. Calls follow the shape of the dose curve; as a rule, active = well fitted cell-killing curve with a large enough effect; inconclusive = small, poorly fitted or top-dose-only effect, or effect the other way; inactive = no such curve, though single readings can be large or run the other way.
Potency is read from the fitted curve at half-maximal effect.

The nature of the assay: Quantitative High-Throughput drug screen in 47 multiple myeloma cell lines against the NCATS MIPE library collection: JJN3_DSMZ cell viability assay (AID 1918966; also: nearly all actives have a fitted effect of over 50% in size). The settings on record: JJN3 myeloma cells viability, CellTiter-Glo ATP, 48 h; series mostly up to 45.8 µM; viability, % of DMSO: at the top concentration. From the text: PI: Beverly A. Mock Ph.D.
Laboratory of Cancer Biology and Genetics,
Center for Cancer Research, National Cancer Institute,
National Institute of Health, Bethesda, Maryland
Drug resistance and disease progression are common in multiple myeloma (MM) patients, underscoring the need for new therapeutic combinations. […] We hypothesized that effective combinations would reduce MYC expression and enhance p16 activity. […] These preclinical data identify potentially useful drug combinations for evaluation in drug-resistant MM and reveal potential mechanisms of combined drug sensitivity.
Described herein is the primary MIPE qHTS used to cherrypick compounds. Validated compounds were then further tested for potential synergistic activiy.
[1] Peat TJ, Gaikwad SM, Dubois W, Gyabaah-Kessie N, Zhang S, Gorjifard S, Phyo Z, Andres M, Hughitt VK, Simpson RM, Miller MA, Girvin AT, Taylor A, Williams D, D'Antonio N, Zhang Y, Rajagopalan A, Flietner E, Wilson K, Zhang X, Shinn P, Klumpp-Thomas C, McKnight C, Itkin Z, Chen L, Kazandijian D, Zhang J, Michalowski AM, Simmons JK, Keats J, Thomas CJ, Mock BA. Drug combinations identified by high-throughput screening promote cell cycle transition and upregulate Smad pathways in myeloma. Cancer Lett. 2023 Aug 1;568:216284. doi: 10.1016/j.canlet.2023.216284. Epub 2023 Jun 24. PMID: 37356470; PMCID: PMC10408729.
SEQUENCE No. (e.g., 1, 2, 3, etc.); […] (e.g., Cells, Incubation, Reagent, etc.); VALUE and DESCRIPTION.
1; Cells; 5 uL; white, solid bottom 1536-well Greiner assay plate.
2; Compounds; 23 nL; Kalypsis pin tool (Wako USA) equipped with a 1536-well pin head to transfer to the assay plates.
3; Incubation; 48 hours; 37C incubation.
4; Reagent;5uL; CellTiter Glo (Promega).
5; Detector; 425V; Luminescence; Viewlux PerkinElmer.
NOTES (numbers refer to Sequence numbers above)
1. The cell-based screening methods employed in this study were like those previously published. Briefly, the corresponding myeloma cell lines were screened in 1,536-well plates with 500 cells, 5-uL per well for inhibition of cell viability (assessed by measuring ATP levels with CellTiterGlo).
2. NCATS MIPE 4.0 library of approved and investigational drugs were added using the Kalypsis pin tool. Wells treated with DMSO only for 100% viability and media only wells for 0% viability were used as controls.
3. The assay plates were covered and incubated for 48 hours in a 37C, 5% CO2 incubator with controlled humidity.
4. After 48 hours, CellTilter-GloTM luminescent substrate mix (Promega) reagent was added to the assay plate and plates we incubated for 5 min at room temperature.
5. Signal was measured as median relative luminescence units on a ViewLux (PerkinElmer) multiplate reader.
[1] Heske CM, Davis MI, Baumgart JT, Wilson K, Gormally MV, Chen L, Zhang X, Ceribelli M, Duveau DY, Guha R, Ferrer M, Arnaldez FI, Ji J, Tran HL, Zhang Y, Mendoza A, Helman LJ, Thomas CJ. Matrix Screen Identifies Synergistic Combination of PARP Inhibitors and Nicotinamide Phosphoribosyltransferase (NAMPT) Inhibitors in Ewing Sarcoma. Clin Cancer Res. 2017 Dec 1;23(23):7301-7311. doi: 10.1158/1078-0432.CCR-17-1121. Epub 2017 Sep 12. PMID: 28899971; PMCID: PMC6636827.
(In general: Cellular ATP, detected with luciferase, serves as a proxy for viable cell number.)
For the molecule `CCCCCC[C@H]1C(=O)O[C@H](C)[C@H](NC(=O)c2cccc(NC=O)c2O)C(=O)O[C@@H](C)[C@@H]1OC(=O)CC(C)C`, the Potency was 0.296 µM (active).

With `C[C@@H]1CC[C@@]2(OC1)O[C@H]1C[C@H]3[C@@H]4CC=C5C[C@@H](O[C@@H]6O[C@H](CO)[C@@H](O[C@@H]7O[C@@H](C)[C@H](O)[C@@H](O)[C@@H]7O)[C@H](O)[C@@H]6O[C@@H]6O[C@@H](C)[C@H](O)[C@@H](O)[C@@H]6O)CC[C@]5(C)[C@@H]4CC[C@]3(C)[C@@H]1[C@H]2C`, the Potency was 2.35 µM (active).

`CC[C@@H]1[C@@H](C)O[C@@](O)([C@@H](C)[C@H](O)[C@H](C)[C@H]2OC(=O)C=CC=C[C@@H](C)[C@@H]([C@@H](C)[C@@H](O)[C@H](C)[C@@]3(O)C[C@H](O[C@H]4C[C@H](O)[C@H](O)[C@H](C)O4)[C@H](CC)[C@@H](C)O3)OC(=O)C=CC=C[C@@H]2C)C[C@H]1O[C@H]1C[C@H](O)[C@H](O)[C@H](C)O1`: the Potency is 0.833 µM (active).

For `CC(C)N[C@@H]1CCn2c(=O)[nH]c3cccc(c32)[C@@H]1O`, the Potency is 9.35 µM (active).

Turning to `CN1CCN(c2ccc([N+](=O)[O-])c3no[n+]([O-])c23)CC1`, the Potency is 18.7 µM (active).

Turning to `CN[C@@H]1Cc2cccc3[nH]c(=O)n(c23)C1`, the “viability, % of DMSO” value is 91%.

As for `Cc1ccccc1-n1c(Cn2cnc3c(N)ncnc32)nc2cccc(C)c2c1=O`, the Potency was 0.833 µM (active).

On to `C[C@@H]1[C@H](O)[C@@H](C)C=CC=CCCC=CC=CC=CC=C[C@H](O[C@H]2O[C@@H](C)[C@H](O)[C@@H](N)[C@@H]2O)CC2O[C@](O)(C[C@@H](O)[C@H](O)CC[C@@H](O)C[C@@H](O)C[C@@H](O)CC(=O)O[C@H]1C)C[C@H](O)[C@H]2C(=O)O`, for which the “viability, % of DMSO” value was 143%.

Turning to `CC(=Cc1csc(C)n1)[C@@H]1C[C@H]2O[C@]2(C)CCC[C@H](C)[C@@H](O)[C@@H](C)C(=O)C(C)(C)[C@@H](O)CC(=O)O1`, the “viability, % of DMSO” value was 127%.

Regarding `COc1cc2cc(c1Cl)N(C)C(=O)C[C@H](OC(=O)C(C)C)[C@]1(C)O[C@H]1[C@H](C)[C@@H]1C[C@@](O)(NC(=O)O1)[C@H](OC)C=CC=C(C)C2`, the “viability, % of DMSO” value was 35.5%.

Turning to `C=C1C[C@H]2[C@H]3CCC(=O)[C@@]3(C)CC[C@@H]2[C@@]2(C)C=CC(=O)C=C12`, the Potency is 14.8 µM (active).

With `C[C@@H]1CC[C@H]2[C@@H](C)C(=O)O[C@@H]3O[C@@]4(C)CC[C@H]1[C@]32OO4`, the Potency is 0.0132 µM (active).

Regarding `CC[C@@H](C(N)=O)N1CCCC1=O`, the “viability, % of DMSO” value was 128%.

For the molecule `Cc1c(C(=O)c2cccc3ccccc23)c2cccc3c2n1[C@H](CN1CCOCC1)CO3`, the Potency is 16.6 µM (active).

Regarding `C[C@@H]1O[C@@H](O[C@@H]2C=C3CC[C@@H]4[C@@H](CC[C@]5(C)[C@H](c6ccc(=O)oc6)CC[C@@]45O)[C@@]3(C)CC2)[C@H](O)[C@H](O)[C@H]1O`, the Potency was 0.0469 µM (active).

In the case of `CO[C@H]1CCC(O[C@H]2C[C@H]([C@]3(C)CC[C@]4(C[C@H](O)[C@@H](C)[C@@H]([C@@H](C)C=C(C)C(=O)[C@H](C)C[C@H](C)C(=O)O)O4)O3)O[C@]3(O[C@@H]([C@H]4O[C@@](O)(CO)[C@H](C)C[C@H]4C)C[C@H]3C)[C@H]2C)O[C@H]1C` (stereo not given in full), the Potency was 0.526 µM (active).

Consider `CC(C)(O)C=CC(=O)[C@](C)(O)[C@H]1[C@H](O)C[C@]2(C)[C@@H]3CC=C4[C@@H](C=C(O)C(=O)C4(C)C)[C@]3(C)C(=O)C[C@@]12C`, for which the Potency is 0.0372 µM (active).

Regarding `Cc1ccccc1-n1c(Cn2ncc3c(N)ncnc32)nc2cccc(C)c2c1=O`, the “viability, % of DMSO” value was 126%.

As for `O=[N+]([O-])c1ncc[nH]1`, the “viability, % of DMSO” value is 106%.

On to `CCNC(=O)C[C@@H]1N=C(c2ccc(Cl)cc2)c2cc(OC)ccc2-n2c(C)nnc21`, for which the Potency is 0.148 µM (active).

Take `C[C@]12Cc3cn[nH]c3C[C@@H]1CC[C@@H]1[C@H]2CC[C@@]2(C)[C@H]1CC[C@]2(C)O`: the Potency was 14.8 µM (active).

As for `N#C[C@H](O[C@@H]1O[C@H](CO[C@@H]2O[C@H](CO)[C@H](O)[C@H](O)[C@H]2O)[C@H](O)[C@H](O)[C@H]1O)c1ccccc1`, the Potency was 18.7 µM (active).

With `CC1=NN=C(c2ccc(N)cc2)c2cc3c(cc2C1)OCO3`, the “viability, % of DMSO” value is 119%.

`C=CCON=C(C[C@H]1O[C@@H]2O[C@]3(C)CC[C@@H]4[C@H](C)CC[C@@H]([C@H]1C)[C@@]24OO3)[C@H]1O[C@@H]2O[C@]3(C)CC[C@H]4[C@H](C)CC[C@@H]([C@@H]1C)[C@@]24OO3`: the Potency is 0.418 µM (active).

As to `CN(C)[C@@H]1C(=O)C(C(N)=O)=C(O)[C@@]2(O)C(=O)C3=C(O)c4c(O)cccc4[C@@](C)(O)[C@H]3[C@H](O)[C@@H]12`, the Potency is 9.35 µM (active).

In the case of `Cc1[nH]nc2ccc(-c3cncc(OC[C@@H](N)Cc4c[nH]c5ccccc45)c3)cc12`, the Potency was 0.264 µM (active).

As to `N=c1c2c(-c3ccccc3)c(-c3ccccc3)n(Cc3ccccc3)c2ncn1C1CCC(O)CC1` (stereo not given), the Potency is 18.7 µM (active).

Consider `C[C@]12COC(=O)C[C@@H]1CC[C@@H]1[C@H]2CC[C@@]2(C)[C@H]1CC[C@]2(C)O`, for which the “viability, % of DMSO” value was 139%.

For `O=S(=O)(F)Cc1ccccc1`, the “viability, % of DMSO” value was 133%.

`C[C@@]12OC(=O)[C@]1([C@@H](O)[C@@H]1C=CCCC1)NC(=O)[C@H]2CCCl`: the Potency was 0.0332 µM (active).

As for `C[C@H]1CCCC=CC2C[C@H](O)C[C@@H]2[C@H](O)C=CC(=O)O1` (stereo not given in full), the “viability, % of DMSO” value is 5.76%.

Turning to `COC[C@H]1OC(=O)c2coc3c2[C@@]1(C)C1=C(C3=O)[C@@H]2CC[C@H](O)[C@@]2(C)C[C@@H]1OC(C)=O`, the Potency is 3.32 µM (active).

Take `c1ccc(CCCN2CCN(CCOC(c3ccccc3)c3ccccc3)CC2)cc1`: the Potency is 20.9 µM (active).

On to `O=c1[nH]c2ccccc2n1C1CCN(Cc2ccc(-c3[nH]c4cc5ncnc5cc4nc3-c3ccccc3)cc2)CC1`, for which the Potency is 29.6 µM (active).

With `CC(C)N(CCNC(=O)CN1CCCC1=O)C(C)C`, the “viability, % of DMSO” value was 143%.

As for `CCN1CCN(C(=O)Cc2ccc(Nc3ncc(F)c(Nc4ccc(C(=O)Nc5ccccc5Cl)cc4)n3)cc2)CC1`, the Potency was 7.43 µM (active).

On to `CC(C)[C@]12O[C@@H]1[C@@H]1O[C@]13[C@]1(O[C@H]1C[C@@H]1C4=C(CC[C@@]13C)C(=O)OC4)[C@H]2O`, for which the “viability, % of DMSO” value was 1.11%.

Regarding `CCc1c(C(=O)C(N)=O)c2c(OCC(=O)O)cccc2n1Cc1ccccc1`, the “viability, % of DMSO” value was 137%.

On to `Cc1c(C(=O)Nc2cccc(C(F)(F)F)c2)cc(-c2ccccc2)n1CCCN1CCOCC1`, for which the Potency was 16.6 µM (active).

For the molecule `O=c1[nH]c2ccc(Cl)cc2c(N[C@@H]2CN3CCC2CC3)c1-c1nc2ccccc2[nH]1`, the Potency is 1.05 µM (active).
